Measurements published in PubChem BioAssay (NCI).
The panel holds about 79,000 compounds, 15% with a hit somewhere; the sample as a whole holds those more often. No stated cut-off is given here; in the data, active means growth inhibition above about 70%; inactive means the rest.

Columns and labels:
[1] = NCI Yeast Anticancer Drug Screen. Data for the rad50 strain (AID 155);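 further: 0% = growth of vehicle-only cultures of the same strain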; details: S. cerevisiae rad50 strain growth inhibition; at 50.0 µM; stronger effect = higher value
In short: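 Yeast carrying a defined DNA repair defect were exposed to test compounds, and growth was compared with vehicle-treated controls to give percent inhibition.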

[2] = NCI Yeast Anticancer Drug Screen. Data for the mec2-1 strain (AID 157); details: S. cerevisiae mec2-1 strain, at 50.0 µM, stronger effect = higher value
In short: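 mec2-1 yeast strain, carrying an alteration in DNA damage repair or cell cycle control, was exposed to compounds; growth inhibition was measured relative to vehicle-treated controls.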

[3] = NCI Yeast Anticancer Drug Screen. Data for the sgs1 mgt1 strain (AID 161);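 further: 0% = growth of cultures given vehicle only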; details: S. cerevisiae sgs1 mgt1 strain, at 50.0 µM, stronger effect = higher value
In short: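 Growth of a repair-deficient yeast mutant was monitored after compound treatment and expressed as inhibition relative to vehicle-treated cultures.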

[4] = NCI Yeast Anticancer Drug Screen. Data for the cln2 rad14 strain (AID 165);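 further: 0% = growth equal to vehicle treated cultures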; details: S. cerevisiae cln2 rad14 strain, at 50.0 µM, stronger effect = higher value
In short: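 Yeast carrying cln2 and rad14 alterations (cell cycle control and DNA damage repair) were exposed to compounds. Growth inhibition was measured against vehicle-treated controls.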

[5] = NCI Yeast Anticancer Drug Screen. Data for the bub3 strain (AID 167); details: S. cerevisiae bub3 mutant strain, at 50.0 µM, stronger effect = higher value
In short: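 Compounds were applied to a genetically altered yeast strain carrying a cell-cycle control defect. Growth inhibition was scored against vehicle-treated controls.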

[6] = NCI Yeast Anticancer Drug Screen. Data for the mlh1 rad18 strain (AID 175); details: S. cerevisiae mlh1 rad18 strain growth inhibition; at 50.0 µM; stronger effect = higher value
In short: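 Growth inhibition of the yeast strain was measured after compound exposure and expressed relative to vehicle-treated controls. The strain carries defined defects in DNA damage repair.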

Measured: growth inhibition

O=C(NO)C(=O)NO
inactive: [1] -0.65% | [2] -2.95% | [3] -1.9% | [4] -19.4% | [5] -20% | [6] -16.8%

CS(=O)(=O)OCC1OC(n2ccc(NC(=O)c3ccccc3)nc2=O)CC1OS(C)(=O)=O (stereo unspecified)
inactive: [1] 0.5% | [2] -16.9% | [3] -5.8% | [4] -11.7% | [5] -14.8% | [6] -4%

Cc1ccc(S(=O)(=O)[N-]C2C(=O)c3ccccc3C(=O)C2[n+]2cccc(C(N)=O)c2)cc1 (stereo unspecified)
inactive: [1] -1.75% | [2] 2% | [3] 9.5% | [4] 4.55% | [5] 8.8% | [6] -38.8%

Cc1ccc(NC(=O)Oc2ccc(Br)cc2)c([N+](=O)[O-])c1
inactive: [1] 20.4% | [2] 16.9% | [3] 16.3% | [4] 16.3% | [5] 11.3% | [6] 13.8%

Oc1cc(CN2COc3ccccc32)c(O)cc1CNC1CCCCC1
inactive: [1] -6.65% | [2] -4.95% | [3] -25.6% | [4] 62.5% | [5] -33.7% | [6] -12.3%

CCOC(=O)C(=O)O
inactive: [1] 12.3% | [2] -9.3% | [3] -4.85% | [4] -7.8% | [5] -5.05% | [6] -5.7%

Cc1ccc(S(=O)(=O)OCOS(=O)(=O)c2ccc(C)cc2)cc1
inactive: [1] 23.1% | [2] 22.2% | [3] 4.95% | [4] 3.15% | [5] -34.4% | [6] -25.2%

COc1ccc(-c2c(-c3ccccc3)c(-c3ccccc3)nn2-c2ccccc2)cc1
inactive: [1] 45.2% | [2] 4.85% | [3] 34.8% | [4] 22.4% | [5] 2.5% | [6] 20.9%

CC1CN(C(=O)/C=C/C(=O)OC2CCCCC2)C(C)CN1C(=O)/C=C/C(=O)OC1CCCCC1 (stereo unspecified)
inactive: [1] 0.2% | [2] -3.15% | [3] -7.9% | [4] 1.7% | [5] -4.45% | [6] -27.2%

S=C(SNC1CCCCC1)SNC1CCCCC1
inactive: [1] -65.5% | [2] -14.2% | [3] 4.25% | [4] -13.4% | [5] 9.35% | [6] 6.25%

CCCCCC/C(CC(=O)CCC(=O)NCCc1ccccc1)=N\Nc1ccc([N+](=O)[O-])cc1[N+](=O)[O-]
inactive: [1] -0.2% | [2] 14.9% | [3] -35.5% | [4] 34.2% | [5] 11.9% | [6] -1.7%

Cc1ccc(S(=O)(=O)OCCN2C(=O)CCC2=O)cc1
inactive: [1] 12.8% | [2] 8.8% | [3] 4.65% | [4] 9.5% | [5] -0.95% | [6] 15.8%

COc1ccc(C(=O)c2ccccc2)c(OC(=O)Nc2c(Cl)cccc2Cl)c1
inactive: [1] -4.25% | [2] -23.9% | [3] 10.2% | [4] 1.05% | [5] -0.1% | [6] 22.6%

O=C(O)c1ccccc1C(NC(=O)N1C(=O)C=CC1=O)NC(=O)N1C(=O)C=CC1=O
inactive: [1] 29.2% | [2] -5.1% | [3] -2.85% | [4] 16.4% | [5] 4.8% | [6] 12.8%

CCOc1ccccc1NC(=O)C1=C(C)NC(C)=C(C(=O)Nc2ccccc2OCC)C1c1ccc([N+](=O)[O-])cc1
inactive: [1] -20.3% | [2] 27.2% | [3] -3% | [4] -4.9% | [5] 30.8% | [6] -7.2%

COc1ccc(-c2cc(=O)c3c([nH]2)CCCC3)cc1
inactive: [1] -10.9% | [2] -6.95% | [3] -11.2% | [4] -16.8% | [5] -4.3% | [6] 5.55%

Clc1ccc2c(c1)nnn1nccc21
inactive: [1] 16.4% | [2] 17.6% | [3] -9.8% | [4] 10.9% | [5] 13.8% | [6] 14.8%

CC(C)(C)C1=Cc2cc3cc(C(C)(C)C)[nH]c(=O)c3cc2S(=O)(=O)N1
inactive: [1] -23.2% | [2] -22.6% | [3] -14.4% | [4] 3% | [5] 5.4% | [6] -20.9%

CCOc1ccc(Br)cc1/C=N\NC(=O)c1ccccc1N(C)C
inactive: [1] -8.8% | [2] -11.6% | [3] -16.8% | [4] -23.6% | [5] -2.25% | [6] -11.2%

c1ccc2c3c([nH]c2c1)CCCCCC3
inactive: [1] 19.2% | [2] 14.6% | [3] 15.1% | [4] 13.2% | [5] 21.8% | [6] 15.9%

COc1cc(NC=O)c2c(c1)SCC(=O)N2
inactive: [1] -1.75% | [2] -52.5% | [3] -8.75% | [4] 6.7% | [5] 6.2% | [6] -6.6%

CC1(C)C(=O)c2cc3ccc4ccccc4c3cc2C(C)(C)C1(C)C
inactive: [1] -1.25% | [2] -4.25% | [3] 1.2% | [4] 43.6% | [5] 2.75% | [6] -7%

CCOC(=O)C(/C=N\C(=S)Nc1ccc(OCC)cc1)=C(/O)c1ccccc1
inactive: [1] -49.1% | [2] -52.6% | [3] -26.6% | [4] -14.8% | [5] -30.2% | [6] 6.5%

Cc1ccccc1C1=CCCCCC1
inactive: [1] -5.15% | [2] -17.6% | [3] -2.8% | [4] 0.75% | [5] -7.65% | [6] -9.8%

COC(=O)c1ccc(Cl)c(Cl)c1Cl
inactive: [1] -3.6% | [2] -7.35% | [3] -19.6% | [4] -11.8% | [5] 6.1% | [6] -26.3%

CN(C(=O)C12C3C4C1C1C2C3C41C#N)C(C)(C)C (stereo unspecified)
inactive: [1] 20.6% | [2] 6.15% | [3] 2.5% | [4] 11.2% | [5] 20.5% | [6] 19.6%

CC1(C)OC(C)(C)c2c1nnc(-c1ccccc1[N+](=O)[O-])[n+]2[O-]
inactive: [1] 8.1% | [2] 11.5% | [3] 22.4% | [4] 12.8% | [5] 26.9% | [6] 14.1%

COc1cc2oc(-c3ccc(O)cc3)cc(=O)c2c(OC)c1OC
inactive: [1] -4.35% | [2] -5.95% | [3] -2.35% | [4] -26.7% | [5] 17.9% | [6] 12.3%

CC(O)/C=C/C(CCC(C)CO)C(C)C (stereo unspecified)
inactive: [1] -17% | [2] -27.6% | [3] -26% | [4] -10.2% | [5] -25.9% | [6] -16%

O=C1Nc2ccccc2C1=O
inactive: [1] -0.85% | [2] 11.4% | [3] -31.8% | [4] -22.5% | [5] -12.3% | [6] -50%

Cc1c(Br)cc(Br)c(O)c1Br
inactive: [1] 37.3% | [2] 26.9% | [3] 23.7% | [4] -29.4% | [5] 9.1% | [6] 31.1%

CC1(C)CC([NH-])(C(=O)O)CC(C)(C)N1O.CC1(C)CC([NH-])(C(=O)O)CC(C)(C)N1O.[Cu+2]
inactive: [1] 27.6% | [2] -17.9% | [3] 16.5% | [4] -20.3% | [5] 0.7% | [6] 4.55%

Cc1cc2c(c(C(=O)NCCC(=O)O)c1)Oc1c(cc(C)cc1C(=O)NCCC(=O)O)S2
inactive: [1] -26.9% | [2] -13.6% | [3] -8.2% | [4] 3.95% | [5] -44.1% | [6] -2.65%

CC(=O)OC(Cn1cncn1)(Cn1cncn1)c1ccc(Cl)cc1Cl
inactive: [1] 43.6% | [2] 32.5% | [3] 58.3% | [4] 46.8% | [5] 39.8% | [6] 56.7%

Cn1c(=O)c2c(nc(NCCO)n2Cc2ccccc2)n(C)c1=O
inactive: [1] 20.1% | [2] 9.95% | [3] 7.2% | [4] 18.3% | [5] 8.45% | [6] 31.2%

NC(=O)OC1CCN(c2cccc(Cl)c2)C1 (stereo unspecified)
inactive: [1] -8.1% | [2] -22.3% | [3] -16.1% | [4] 23.5% | [5] -18.8% | [6] 1.75%

CC(=O)Nc1ccc(/C=N/NC(=O)/C=C/c2ccccc2)cc1
inactive: [1] -7.15% | [2] 3.25% | [3] 6.25% | [4] -5% | [5] -1% | [6] 2.15%

CCOC(=O)c1c(O)[nH]c(=O)c(CC)c1C
inactive: [1] -13.2% | [2] -29.3% | [3] -45.8% | [4] -16.4% | [5] -30.8% | [6] -4.1%

CCCCOC(=O)c1cc(/C=C\c2ccccc2)on1
inactive: [1] -12.9% | [2] -2.45% | [3] 3.1% | [4] -69.6% | [5] 30.6% | [6] 9.25%

CCCC[N+](CCCC)(CCCC)CC(=O)[O-]
inactive: [1] 5.7% | [2] -3.1% | [3] -19.8% | [4] -45.1% | [5] -8.3% | [6] -24.6%

C[N+](C)(C)CC(=O)N/N=C(/CC(=O)CC(C1=C(O)c2ccccc2OC1)c1ccccc1)C(=O)Nc1cccc(Cl)c1 (stereo unspecified)
inactive: [1] 58% | [2] 39.5% | [3] 27.7% | [4] 34.4% | [5] 28.4% | [6] 5.5%
